For five compounds, composite z-score and z-score results are on record in PubChem BioAssay.

Calls of active or inactive are those of the source. Unless noted, how the calls were made is not given here.

Experiment [1] in a line: anti-His antibody binders, primary screen, artefact control for SMM control protein annotation, biochemical, small-molecule microarray, 635 nm fluorescence (AID 1128).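 Further: score merges feature fluorescence with signal-to-noise for each printed compound spot.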 Particulars: anti-His Alexa647 antibody binding, higher = more signal.
In experiment [2] the test system is Human papillomavirus type 1a E7 protein (residues 1-88). Nature of the experiment: HPV1a E7 small-molecule binders, primary screen, biochemical, small-molecule microarray, residues 1-88, 635 nm (AID 1129). The conditions noted are these: small-molecule microarray binding, fluorescence 635 nm; higher = more signal.
Experiment [3] concerns the target Focal adhesion kinase 1 (Homo sapiens) (UniProt Q05397). Nature of the experiment: small-molecule microarray binders of FAK, primary screen, biochemical, 635/667 nm fluorescence, BSA, DTT (AID 1130).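 Further: composite of spot emission at 667 nm and signal to noise over triplicate slides.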 Particulars: PTK2 binding, 635 nm fluorescence, higher = more signal.
Experiment [4] deals with Fibrinogen (Alexa647-labelled). Nature of the experiment: fibrinogen binders on compound microarrays, profiling panel, artefact control for SMM control-protein annotation, biochemical, small-molecule microarray, 635/667 nm fluorescence (AID 1131).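 Further: z-score merges 667 nm fluorescence with per-spot signal-to-noise over triplicate slides.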 The conditions noted are these: fibrinogen-A647 binding fluorescence, higher = more signal.
The target in experiment [5] is Follistatin (Homo sapiens) (UniProt P19883). Nature of the experiment: follistatin binders on small-molecule microarrays, primary screen, biochemical, small-molecule microarray, 635/667 nm fluorescence (AID 1132). Particulars: FST binding, 635 nm fluorescence, higher = more signal.
Sequence of Follistatin (Homo sapiens) (P19883 whole entry, looked up): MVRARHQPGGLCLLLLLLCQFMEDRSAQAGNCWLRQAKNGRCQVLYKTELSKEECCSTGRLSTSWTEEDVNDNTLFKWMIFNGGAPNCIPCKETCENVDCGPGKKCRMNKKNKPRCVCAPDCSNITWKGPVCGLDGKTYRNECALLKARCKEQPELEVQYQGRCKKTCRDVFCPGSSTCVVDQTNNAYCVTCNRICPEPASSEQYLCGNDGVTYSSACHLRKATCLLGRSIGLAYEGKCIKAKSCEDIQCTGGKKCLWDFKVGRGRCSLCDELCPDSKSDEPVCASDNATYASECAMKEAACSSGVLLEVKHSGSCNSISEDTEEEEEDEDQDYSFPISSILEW
Experiment [6] has as its target Fibroblast growth factor 2 (Homo sapiens) (UniProt P09038). The experiment is described as follows: FGF2 binders on small-molecule microarrays, primary screen, biochemical, small-molecule microarray, 635/667 nm fluorescence (AID 1133). The conditions noted are these: small-molecule microarray binding, FGF2, fluorescence 635/667; higher = more signal.
A short description of experiment [7]: mitochondrial membrane potential change in A549 cells, profiling panel, cell-based, JC-1 fluorescence, basal, 24 h, 100 nL (AID 1138).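 Further: A549 lung adenocarcinoma cells under basal conditions with no added stimulus; test concentration not given here.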 The conditions noted are these: higher = more signal.
The test system of the next experiment is Lefty1. Nature of the experiment: Lefty1 binders on small-molecule microarrays, primary screen, biochemical, small-molecule microarray, 635/667 nm fluorescence (AID 1139). The conditions noted are these: small-molecule microarray binding, fluorescence 635/667; higher = more signal.
In experiment [8] the test system is wheat germ agglutinin (Triticum aestivum), Alexa647-labelled. Nature of the experiment: wheat germ agglutinin binders on compound microarrays, profiling panel, artefact control for SMM control-protein annotation, biochemical, small-molecule microarray, 635/667 nm fluorescence (AID 1140).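 Further: score merges 667 nm feature emission with signal to noise over triplicate slides.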 The conditions noted are these: WGA-A647 binding, 635 nm fluorescence, higher = more signal.

The target of experiment [9] is Luciferin 4-monooxygenase (Photinus pyralis) (UniProt P08659). Nature of the experiment: firefly luciferase enzyme inhibitors, primary screen, biochemical, luminescence, purified enzyme, 2006 set (AID 1141).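 Further: cell-free assay with purified firefly luciferase at 100 ng per well in PBS; test concentration not given here.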 Particulars: SteadyGlo luminescence, 30 min, higher = more signal, called active from +8 up or from −8 down.
Sequence of Luciferin 4-monooxygenase (Photinus pyralis) (P08659 whole entry, looked up): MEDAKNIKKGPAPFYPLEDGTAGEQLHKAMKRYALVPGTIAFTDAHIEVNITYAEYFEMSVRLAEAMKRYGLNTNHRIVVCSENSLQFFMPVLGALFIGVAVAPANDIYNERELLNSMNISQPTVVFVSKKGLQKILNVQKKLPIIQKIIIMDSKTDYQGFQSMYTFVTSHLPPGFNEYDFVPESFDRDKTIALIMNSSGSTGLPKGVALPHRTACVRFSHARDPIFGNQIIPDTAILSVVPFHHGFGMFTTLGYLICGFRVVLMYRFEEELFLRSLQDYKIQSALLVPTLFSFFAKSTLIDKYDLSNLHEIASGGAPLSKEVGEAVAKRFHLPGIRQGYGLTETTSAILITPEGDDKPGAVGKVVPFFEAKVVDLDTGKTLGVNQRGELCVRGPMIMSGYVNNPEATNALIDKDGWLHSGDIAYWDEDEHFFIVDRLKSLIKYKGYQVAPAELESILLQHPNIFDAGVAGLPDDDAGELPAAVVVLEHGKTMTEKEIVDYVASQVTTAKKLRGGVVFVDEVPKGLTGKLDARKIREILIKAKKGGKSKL
Experiment [10] concerns Wnt5a (protein binding on small-molecule microarray). The experiment is described as follows: Wnt5a binders on small-molecule microarray, primary screen, biophysical, 635/667 nm fluorescence (AID 1142).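 Further: fluorescence read at 667 nm with signal to noise per printed feature.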 The conditions noted are these: 635 nm fluorescence, higher = more signal.
Experiment [11] is described as follows: cell viability in Huh7 cells, primary screen, cytotoxicity control for HCV replication inhibitor project, CellTiter-Glo luminescence, basal, 48 h (AID 1143).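 Further: Huh7 hepatoma cells carrying a hepatitis C replication reporter with no stimulus; test concentration not given here.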 The conditions noted are these: Huh7 HCV replicon, higher = more signal, called active from +8 up or from −8 down. For orientation: In ATP-based viability assays light output follows the ATP content of the culture.

The nature of experiment [12]: P. aeruginosa biofilm formation inhibitors, primary screen, PAO1 strain, BacTiter-Glo luminescence, LB-PBS (AID 1144). The conditions noted are these: 12 h, higher = more signal.
Experiment [13] is described as follows: CREB reporter modulators without forskolin, primary screen, cell-based, PC12, CRE-LacZ reporter, unstimulated (AID 1145). The conditions noted are these: no forskolin, luminescence, 4.5 h, higher = more signal, called active from +8 up or from −8 down.
The nature of experiment [14]: CREB reporter modulators under forskolin, primary screen, cell-based, PC12, CRE-LacZ reporter, forskolin-stimulated (AID 1146).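 Further: PC12 cells with 6xCRE LacZ reporter stimulated by forskolin 10 µM; beta-galactosidase reporter signal reflecting CREB driven transcription.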 Particulars: luminescence, 4.5 h, higher = more signal, called active from +8 up or from −8 down.
Experiment [15] addresses Streptavidin (Streptomyces avidinii) (UniProt P22629). Nature of the experiment: streptavidin binders on small-molecule microarray, primary screen, artefact control for SMM compound annotation, biophysical, 635/667 nm fluorescence (AID 1147).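 Further: signal reflects streptavidin binding to arrayed compounds as a control protein.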 The conditions noted are these: streptavidin binding, higher = more signal.
The nature of experiment [16]: small-molecule binders of probe aInhba, primary screen, biochemical, small-molecule microarray, 635/667 nm fluorescence (AID 1148).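 Further: score merges 667nm spot fluorescence with signal-to-noise for antibody binding to printed compounds.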 Particulars: higher = more signal.
In experiment [17] the target is Torsin-1A (Homo sapiens) (UniProt O14656). Nature of the experiment: torsin A binders from cell lysate, primary screen, small-molecule microarray, wild-type, 635/667 nm (AID 1149). Particulars: COS7 hTOR1A-WT lysate, 635 nm fluorescence, higher = more signal.
Sequence of Torsin-1A (Homo sapiens) (O14656 whole entry, looked up): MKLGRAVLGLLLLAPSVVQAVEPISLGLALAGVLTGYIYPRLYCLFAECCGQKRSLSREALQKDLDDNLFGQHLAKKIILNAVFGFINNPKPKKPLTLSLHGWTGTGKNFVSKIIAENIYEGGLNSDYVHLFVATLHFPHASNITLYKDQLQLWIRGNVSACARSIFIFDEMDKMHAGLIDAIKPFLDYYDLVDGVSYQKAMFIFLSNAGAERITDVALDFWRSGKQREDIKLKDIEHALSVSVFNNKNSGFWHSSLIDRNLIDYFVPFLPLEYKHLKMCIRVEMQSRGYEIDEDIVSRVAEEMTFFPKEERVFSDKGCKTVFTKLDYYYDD
Experiment [18] has the same target. The experiment is described as follows: small-molecule binders of mutant TOR1A in lysate, primary screen, cell lysate, small-molecule microarray, COS7 lysate, 635/667 nm fluorescence (AID 1150).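 Further: score pools 667 nm emission and signal to noise measuring lysate protein binding.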 The conditions noted are these: COS7 hTOR1A mutant lysate, 635 nm fluorescence, higher = more signal.
Experiment [19] deals with Sonic hedgehog protein (Shh). Nature of the experiment: small-molecule binders of Shh protein, primary screen, biochemical, small-molecule microarray, 635/667 nm fluorescence (AID 1151).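 Further: Shh protein binding to compounds spotted on small-molecule microarray slides; score combines spot fluorescence intensity with signal-to-noise across triplicate slides.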 The conditions noted are these: small-molecule microarray binding, 635 nm fluorescence; higher = more signal.

Sequence of Focal adhesion kinase 1 (Homo sapiens) (Q05397 whole entry, looked up): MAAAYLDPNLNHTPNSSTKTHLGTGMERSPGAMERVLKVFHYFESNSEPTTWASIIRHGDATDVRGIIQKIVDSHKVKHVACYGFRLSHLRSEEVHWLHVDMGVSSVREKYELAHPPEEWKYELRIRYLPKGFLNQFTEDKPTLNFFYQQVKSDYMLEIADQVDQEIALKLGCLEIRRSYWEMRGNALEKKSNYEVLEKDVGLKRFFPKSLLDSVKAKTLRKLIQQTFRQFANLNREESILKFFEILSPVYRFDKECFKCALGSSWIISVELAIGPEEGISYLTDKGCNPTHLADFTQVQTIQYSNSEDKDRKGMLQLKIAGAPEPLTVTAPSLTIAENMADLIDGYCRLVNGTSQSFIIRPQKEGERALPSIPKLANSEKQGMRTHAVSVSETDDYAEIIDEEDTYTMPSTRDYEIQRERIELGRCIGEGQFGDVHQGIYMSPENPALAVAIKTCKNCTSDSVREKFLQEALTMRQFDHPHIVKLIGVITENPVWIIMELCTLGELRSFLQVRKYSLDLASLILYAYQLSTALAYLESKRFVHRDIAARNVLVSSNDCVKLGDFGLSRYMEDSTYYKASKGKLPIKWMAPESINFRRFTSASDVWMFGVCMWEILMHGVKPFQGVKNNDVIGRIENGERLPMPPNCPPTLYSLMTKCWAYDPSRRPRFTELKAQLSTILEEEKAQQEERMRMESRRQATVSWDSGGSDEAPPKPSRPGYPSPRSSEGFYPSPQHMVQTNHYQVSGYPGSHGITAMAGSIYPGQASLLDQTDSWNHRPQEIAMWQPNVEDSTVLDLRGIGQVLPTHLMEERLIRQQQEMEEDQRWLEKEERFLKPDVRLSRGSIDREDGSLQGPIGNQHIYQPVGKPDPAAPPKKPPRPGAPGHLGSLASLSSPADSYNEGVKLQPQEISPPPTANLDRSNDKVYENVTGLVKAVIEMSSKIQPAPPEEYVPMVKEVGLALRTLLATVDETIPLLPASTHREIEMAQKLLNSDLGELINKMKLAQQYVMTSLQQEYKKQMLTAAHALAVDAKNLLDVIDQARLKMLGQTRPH
Sequence of Fibroblast growth factor 2 (Homo sapiens) (P09038 whole entry, looked up): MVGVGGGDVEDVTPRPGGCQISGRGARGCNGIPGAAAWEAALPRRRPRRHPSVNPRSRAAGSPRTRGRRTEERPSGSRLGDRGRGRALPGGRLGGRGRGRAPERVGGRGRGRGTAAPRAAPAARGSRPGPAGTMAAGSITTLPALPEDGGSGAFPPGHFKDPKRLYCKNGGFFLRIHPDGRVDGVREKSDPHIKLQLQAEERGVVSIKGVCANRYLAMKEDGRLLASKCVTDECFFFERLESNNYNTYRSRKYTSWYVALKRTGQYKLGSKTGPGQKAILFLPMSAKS
Sequence of Streptavidin (Streptomyces avidinii) (P22629 whole entry, looked up): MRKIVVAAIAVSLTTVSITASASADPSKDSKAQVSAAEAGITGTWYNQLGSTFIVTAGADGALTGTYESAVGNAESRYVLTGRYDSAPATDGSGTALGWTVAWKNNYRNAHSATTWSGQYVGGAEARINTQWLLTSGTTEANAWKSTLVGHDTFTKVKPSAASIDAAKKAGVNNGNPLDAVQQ

For the compound `O=C1O[C@@H](c2ccccc2)[C@@H](c2ccccc2)N2[C@@H](c3ccc(OCCO)cc3)[C@]3(C(=O)Nc4ccccc43)[C@@H](C(=O)NC[C@H](O)c3ccccc3)[C@H]12`, the composite z-score in [1] is 0.87; in [2], 0.894; in experiment [3], -0.177; in experiment [4], 0.371; in experiment [5], 1.34; in experiment [6] it was 0.968. For the same compound, the composite z-score in the experiment with Lefty1 amounted to 0.0849; in [8], 0.638; in [10], 0.0635; in experiment [15], 0.146; in experiment [16], 0.0561; in the experiment with Torsin-1A (Homo sapiens) [17], 0.437. The values for the composite z-score (in the experiment with Torsin-1A (Homo sapiens) [18]; in experiment [19]) were 0.14 and 0.95, respectively. For the same compound, the z-score in experiment [7] is -0.575; in experiment [9], -1.46 (inactive); in experiment [11], -1.19 (inactive); in [12] it was -0.388 (inactive); in [13], -0.606 (inactive); in [14] it was 2.97 (inactive).
`O=C1C2C=CC(C(O)C(c3ccccc3)c3ccccc3)N(n3cnnc3)C2C(=O)N1Cc1ccccc1` (stereo not given): the composite z-score in experiment [1] is 0.305; in [2] it was 1.21; in [3], 0.638; in [4], 0.977; in experiment [5], 0.552; in experiment [6], 1.54. Also, the composite z-score in the experiment with Lefty1 is 0.0063; in experiment [8], 0.131; in experiment [10], 0.159; in experiment [15] it was 1.12; in experiment [16], 0.057; with Torsin-1A (Homo sapiens) [17], 0.0613. Moreover, the values for the composite z-score (in the experiment with Torsin-1A (Homo sapiens) [18]; in experiment [19]) were 0.142 and -0.0479, respectively. Besides, the z-score is -0.806 in experiment [7]; 1.01 (inactive) in experiment [9]; -0.0706 (inactive) in [11]; 0.738 (inactive) in experiment [12]; 0.182 (inactive) in experiment [13]; 0.202 (inactive) in experiment [14].
In the case of `O=C1c2ccccc2[C@@]2(Cc3ccccc3N(CCN3CCOCC3)C2=O)[C@H](c2ccc(CO)cc2)N1Cc1ccccc1`, the composite z-score in experiment [1] is -0.784; in [2], -0.689; in [3], 0.352; in experiment [4], -0.523; in experiment [5], 0.0312; in experiment [6] it was -0.253. Also, the composite z-score with Lefty1 is -0.0729; in experiment [8], -0.304; in experiment [10], -0.465; in [15], -0.383; in experiment [16], -0.231; with Torsin-1A (Homo sapiens) [17] it was 0.437. Moreover, the composite z-score is 0.456 in the experiment with Torsin-1A (Homo sapiens) [18] and -0.613 in [19]. Besides, the z-score is 0.202 in [7]; 1.01 (inactive) in experiment [9]; -1.24 (inactive) in experiment [11]; -1.33 (inactive) in experiment [12]; 0.208 (inactive) in experiment [13]; -0.297 (inactive) in [14].
For `COc1cc2c(cc1OC)CN(C(=O)[C@@H]1[C@H]3C(=O)O[C@H](c4ccccc4)[C@H](c4ccccc4)N3[C@H](c3ccc(O)cc3)[C@@]13C(=O)Nc1ccc(C#CC4(O)CCCCCC4)cc13)CC2`, the composite z-score in experiment [1] was determined as 2.4; in experiment [2], 1.25; in experiment [3], 0.592; in [4], 0.924; in experiment [5], 1.14; in experiment [6], 1.35. The composite z-score was 0.999 in the experiment on Lefty1; 0.137 in [8]; 0.382 in experiment [10]; 1.06 in [15]; -0.287 in experiment [16]; 0.287 with Torsin-1A (Homo sapiens) [17]. Besides, the composite z-score with Torsin-1A (Homo sapiens) [18] turned out to be 0.787; in experiment [19], 1.91. Further, the z-score in [7] is -0.373; in [9] it was -0.798 (inactive); in experiment [11] it was -0.292 (inactive); in experiment [12], -0.37 (inactive); in [13], -0.168 (inactive); in [14] it was -0.65 (inactive).
As to `O=C(NCC(F)(F)F)[C@@H]1c2ccccc2C(=O)N(C2CCCCC2)[C@H]1c1ccc(CO)cc1`, the composite z-score in [1] was -0.216; in experiment [2], 0.402; in [3], -0.013; in [4], 0.403; in experiment [5], 0.173; in experiment [6], -0.179. In addition, the composite z-score in the experiment on Lefty1 was -0.63; in experiment [8], 0.807; in experiment [10], -0.107; in [15], 0.0656; in experiment [16], -0.0422; in the experiment with Torsin-1A (Homo sapiens) [17], 0.252. In addition, the results for the composite z-score (with Torsin-1A (Homo sapiens) [18]; in [19]) were -0.287 and -0.376, respectively. Besides, the z-score in [7] is 0.221; in experiment [9] it was -0.128 (inactive); in experiment [11] it was -1.51 (inactive); in [12] it was 0.795 (inactive); in [13] it was 0.299 (inactive); in experiment [14] it was -0.258 (inactive).
